The text below walks through data of PubChem BioAssay (NCI).

Assay [1] is described as follows: NCI Yeast Anticancer Drug Screen. Data for the rad50 strain (AID 155).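 Also: 0% = growth of vehicle-only cultures of the same strain.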 Particulars: S. cerevisiae rad50 strain growth inhibition; at 50.0 µM; stronger effect = higher value. The essentials:
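A DNA repair-deficient yeast mutant serves as the test organism; compound-induced growth inhibition is calculated against vehicle-treated cells.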

Assay [2] can be described thus: NCI Yeast Anticancer Drug Screen. Data for the mec2-1 strain (AID 157). To be noted: S. cerevisiae mec2-1 strain, at 50.0 µM, stronger effect = higher value. The essentials: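 Strain: mec2-1 (DNA repair/cell cycle alteration). Compound exposure, then growth measured; inhibition expressed relative to vehicle.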
Assay [3] is described as follows: NCI Yeast Anticancer Drug Screen. Data for the sgs1 mgt1 strain (AID 161).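 Also: 0% = growth of cultures given vehicle only.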 Particulars: S. cerevisiae sgs1 mgt1 strain, at 50.0 µM, stronger effect = higher value. The essentials: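 Inhibition of yeast growth, normalised to vehicle-treated controls, is reported for a strain bearing genetic alterations in DNA damage repair.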
Assay [4] in a line: NCI Yeast Anticancer Drug Screen. Data for the cln2 rad14 strain (AID 165).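 Also: 0% = growth equal to vehicle treated cultures.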 Particulars: S. cerevisiae cln2 rad14 strain, at 50.0 µM, stronger effect = higher value. The essentials: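 Compounds are applied to the cln2 rad14 yeast strain, and growth is then compared with that of vehicle-treated cultures to give inhibition.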
Assay [5] in a line: NCI Yeast Anticancer Drug Screen. Data for the bub3 strain (AID 167). To be noted: S. cerevisiae bub3 mutant strain, at 50.0 µM, stronger effect = higher value. The essentials: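 Inhibition values come from growth of compound-treated mutant yeast normalised to vehicle-treated controls.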
Assay [6] in a line: NCI Yeast Anticancer Drug Screen. Data for the mlh1 rad18 strain (AID 175). To be noted: S. cerevisiae mlh1 rad18 strain growth inhibition; at 50.0 µM; stronger effect = higher value. The essentials: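 Read-out is yeast growth inhibition, calculated against vehicle-only controls. The compound was applied to a strain engineered with DNA damage repair alterations.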

Compounds without any hit were thinned out: in the full panel of roughly 79,000, 15% have a hit. A number with no mark means an inactive call. Activity calls are given as the source filed them. Rule as the data show it: active = growth inhibition above about 70%; inactive = the rest.

Consider `C/C(=N\O)C1(O)CCCCC1`, for which the growth inhibition was 28.9% in assay [1]; 3.55% in assay [2]; 8% in assay [3]; 13.7% in assay [4]; 7.45% in assay [5]; 15.8% in assay [6].

For `CCC(C)(C)C1CCC(O)CC1` (stereo not given), the growth inhibition in assay [1] was 10.2%; in assay [2] it was 6.6%; in assay [3], 12.7%; in assay [4], -53.5%; in assay [5], -5.15%; in assay [6] it was 1.5%.

Consider `O=C(CC(=O)c1ccccc1O)c1ccccc1`, for which the growth inhibition in assay [1] is 31.4%; in assay [2] it was 43.1%; in assay [3], 34.4%; in assay [4] it was 40.5%; in assay [5] it was 62.6%; in assay [6] it was 39.9%.

Consider `S=c1[nH]ccn1-c1ccccc1Cl`, for which the growth inhibition was -17.8% in assay [1]; -17.2% in assay [2]; -17.6% in assay [3]; -29.1% in assay [4]; -10.4% in assay [5]; -2.1% in assay [6].

As for `O=S(=O)(O)C(Nc1ccccc1)c1ccccc1` (stereo not given), the growth inhibition in assay [1] was -4.35%; in assay [2], -27.7%; in assay [3], 9.5%; in assay [4], -0.25%; in assay [5], 16%; in assay [6], -11.6%.

With `Cn1cnc2nc(Cl)nc(Cl)c21`, the growth inhibition was 13.1% in assay [1]; 23% in assay [2]; 10.7% in assay [3]; -0.05% in assay [4]; 27.1% in assay [5]; 11.2% in assay [6].

As to `CC(=O)c1ccc(N=C(C#N)C2=C(O)c3ccccc3C2=O)cc1`, the growth inhibition was 15.7% in assay [1]; -12.4% in assay [2]; 25.8% in assay [3]; 14.2% in assay [4]; 10.9% in assay [5]; 13.3% in assay [6].

With `CC1(C)N=C(N)N=C(N)N1c1ccc(Cl)cc1`, the growth inhibition in assay [1] is 19.7%; in assay [2] it was 3.35%; in assay [3], 0.4%; in assay [4], -20.2%; in assay [5] it was 3.85%; in assay [6], 35.7%.

With `CCOC(=O)c1ccc(NC(=S)P(=O)(c2ccccc2)c2ccccc2)cc1`, the growth inhibition is 41.5% in assay [1]; 10.2% in assay [2]; 42.8% in assay [3]; 30.7% in assay [4]; 14.9% in assay [5]; 39.8% in assay [6].

As for `COC(=O)Nc1cccc(Cl)c1OC`, the growth inhibition was 8.6% in assay [1]; -21.4% in assay [2]; 0.45% in assay [3]; 2.05% in assay [4]; 3.55% in assay [5]; -6.55% in assay [6].

In the case of `Cc1cc(C(O)(c2ccc(Nc3ccccc3)cc2)c2ccc(Nc3ccc(S(=O)(=O)O)cc3)cc2)ccc1N` (stereo not given), the growth inhibition is -44.5% in assay [1]; -46% in assay [2]; -9.6% in assay [3]; -16.1% in assay [4]; -36.6% in assay [5]; -34.6% in assay [6].

In the case of `CCCOC(=O)C(O)c1ccccc1` (stereo not given), the growth inhibition is 16.2% in assay [1]; -6.25% in assay [2]; -5.5% in assay [3]; -24.1% in assay [4]; -13.2% in assay [5]; 14.8% in assay [6].

With `COc1ccc(C(C)C=O)cc1` (stereo not given), the growth inhibition in assay [1] was 5.55%; in assay [2] it was -14.8%; in assay [3], -30.3%; in assay [4], -51.5%; in assay [5], -27.9%; in assay [6], 2.3%.

Regarding `COc1nc(N)nc2c1ncn2C1OC(CO)CC1O` (stereo not given), the growth inhibition was 13.4% in assay [1]; -3.2% in assay [2]; -3.5% in assay [3]; 10.9% in assay [4]; 0.55% in assay [5]; 25.8% in assay [6].

In the case of `C=CCNc1ccccc1`, the growth inhibition in assay [1] was 31.2%; in assay [2] it was 4.35%; in assay [3], 7.55%; in assay [4] it was -36.6%; in assay [5], 17.6%; in assay [6], 13.7%.

In the case of `CCOc1ccc(Br)cc1/C=N\N=C\c1cc(Br)ccc1OCC`, the growth inhibition in assay [1] is -9.15%; in assay [2] it was -29.2%; in assay [3] it was -1.65%; in assay [4] it was 13.3%; in assay [5] it was 4.25%; in assay [6], -10.3%.

Consider `CN1C(=O)CN2CCc3ccccc3C2c2cc(Cl)ccc21` (stereo not given), for which the growth inhibition is 33.3% in assay [1]; 26.4% in assay [2]; 47.6% in assay [3]; 22.1% in assay [4]; 48% in assay [5]; 42.1% in assay [6].

As for `Cc1cc(=O)n(-c2ccc(F)cc2)[nH]1`, the growth inhibition in assay [1] is -5.15%; in assay [2], -14.1%; in assay [3] it was 22.1%; in assay [4], 2.8%; in assay [5] it was 50.6%; in assay [6], 12.1%.

Consider `COc1cc(C(=O)N/N=C/c2cccc([N+](=O)[O-])c2)cc(OC)c1OC`, for which the growth inhibition is -5.5% in assay [1]; -13.4% in assay [2]; -41.9% in assay [3]; 24.4% in assay [4]; -39.2% in assay [5]; -64.5% in assay [6].

Regarding `O=C(O)c1ccc(S(=O)(=O)O)cc1`, the growth inhibition in assay [1] is 8.55%; in assay [2], 11.8%; in assay [3], 0.45%; in assay [4], -12.4%; in assay [5], 18.5%; in assay [6], 12.5%.

Take `Cc1ccc(N)cc1[N+](=O)[O-]`: the growth inhibition in assay [1] was 11.8%; in assay [2] it was 2%; in assay [3] it was 6.2%; in assay [4], 18.2%; in assay [5], 15.4%; in assay [6], 15.8%.

Take `O=c1cc2oc3cc(O)c(O)cc3c(-c3ccccc3O)c-2cc1O`: the growth inhibition in assay [1] was 26.1%; in assay [2], 2.25%; in assay [3], 44.9%; in assay [4], 32.3%; in assay [5], 41%; in assay [6], 26.4%.

`O=C(O)c1cccc([N+](=O)[O-])c1`: the growth inhibition in assay [1] is -28%; in assay [2], -8%; in assay [3], -21.8%; in assay [4], -27.1%; in assay [5], -23.1%; in assay [6] it was -27.4%.

With `C=C[Si](OC(C)=O)(OC(C)=O)OC(C)=O`, the growth inhibition in assay [1] was 27.2%; in assay [2], -13.2%; in assay [3], 0.85%; in assay [4], 14.7%; in assay [5] it was 13.7%; in assay [6], 1.65%.

`CCCNC(=O)c1ccc(S(N)(=O)=O)cc1`: the growth inhibition in assay [1] was -1.5%; in assay [2], 1%; in assay [3], -13.2%; in assay [4] it was -4.55%; in assay [5], 2.55%; in assay [6], -0.25%.

Regarding `COC(=O)c1ccccc1N(C)C`, the growth inhibition in assay [1] is 0.55%; in assay [2], -11.2%; in assay [3], -3.8%; in assay [4], 2.4%; in assay [5], 2.65%; in assay [6] it was 0.9%.

In the case of `COC(=O)c1ccccc1Br`, the growth inhibition is -1.7% in assay [1]; 7.8% in assay [2]; 3.4% in assay [3]; -22.1% in assay [4]; -3.75% in assay [5]; 6.45% in assay [6].

On to `N=c1c(C(=O)OCc2ccccc2)ncc(CCl)n1O`, for which the growth inhibition in assay [1] was 37.3%; in assay [2], 80.5% (active); in assay [3] it was 72.2% (active); in assay [4], 22.9%; in assay [5] it was 73.2% (active); in assay [6], 77.8% (active).

For `CC1CCCC(CC(N)=O)CC1` (stereo not given), the growth inhibition in assay [1] is 7.8%; in assay [2] it was 1.05%; in assay [3] it was 2.1%; in assay [4], 1.3%; in assay [5], 0.7%; in assay [6] it was 4.2%.

As to `CCN(CC)CCNc1ccc(CO)c2sc3ccccc3c(=O)c12`, the growth inhibition is -16.1% in assay [1]; -28.1% in assay [2]; -10.8% in assay [3]; 2.6% in assay [4]; -24.1% in assay [5]; -14.4% in assay [6].

With `CC(C(=O)O)(C1CCCCC1)C1(O)CCCCC1` (stereo not given), the growth inhibition in assay [1] is 29.8%; in assay [2] it was 45.5%; in assay [3] it was 39.9%; in assay [4] it was 59.5%; in assay [5], 62.5%; in assay [6] it was 29.5%.

On to `CN(C)CCN(C)CC(C)(C)C(=O)/C=C/c1ccc(Cl)cc1`, for which the growth inhibition is 27.9% in assay [1]; 3% in assay [2]; 9% in assay [3]; -2.65% in assay [4]; 19.7% in assay [5]; 31.8% in assay [6].

Take `Cc1cc(OCCO)cc(C)c1Cl`: the growth inhibition in assay [1] was -20.9%; in assay [2], -65.8%; in assay [3] it was -16.4%; in assay [4] it was 2.35%; in assay [5] it was -10.5%; in assay [6], -12.3%.

Take `CN(C)c1ccc(C(c2ccc(O)cc2)c2ccc(N(C)C)cc2)cc1`: the growth inhibition is -10.4% in assay [1]; -37.1% in assay [2]; -17.9% in assay [3]; -38.6% in assay [4]; -3% in assay [5]; -6.5% in assay [6].

Turning to `COC(=O)/C=C1\Sc2cc(F)ccc2NC1=O`, the growth inhibition in assay [1] was -12.9%; in assay [2] it was 2.45%; in assay [3], 13.9%; in assay [4], -44.2%; in assay [5], -8.5%; in assay [6], -6.55%.

Take `Clc1ccc(-c2nnc(-c3cccc4ccccc34)o2)cc1`: the growth inhibition in assay [1] is -22.9%; in assay [2], -56.9%; in assay [3] it was -29.4%; in assay [4], 0.15%; in assay [5] it was -19.6%; in assay [6], -24.6%.

Consider `CCCCC1C(=O)N(c2ccccc2)N(c2ccccc2)C1=O`, for which the growth inhibition in assay [1] is -5.2%; in assay [2], -10.6%; in assay [3] it was -2.65%; in assay [4] it was -5.75%; in assay [5] it was -4.2%; in assay [6], -19.1%.

Regarding `OCC(O)C(O)C(O)C(O)/C=N/O` (stereo not given), the growth inhibition was 1.4% in assay [1]; 0.7% in assay [2]; -6.4% in assay [3]; -6.7% in assay [4]; -1.1% in assay [5]; 3.65% in assay [6].

For `Cc1cc(C(C)(C)C)cc(C)c1Br`, the growth inhibition in assay [1] was -1.85%; in assay [2], -0.85%; in assay [3], -9.25%; in assay [4], -15.3%; in assay [5], 0.15%; in assay [6], -1.65%.

For the compound `O=C(O)CCCc1ccccc1`, the growth inhibition was 5.1% in assay [1]; -6.2% in assay [2]; 2.05% in assay [3]; -7.65% in assay [4]; 6% in assay [5]; 11.3% in assay [6].
